About 83,000 compounds went through this panel and 20% of them were active in at least one assay; those are over-represented in the sample as a whole.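 Step 1: grow cells in 96-well plates. Step 2: add test compound at a single concentration. Step 3: incubate 48 h. Step 4: record percent growth.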 A number with no mark means an inactive call. Calls of active or inactive are those of the source. Rule for the calls: active = growth percent below 10; inactive = the rest.
The compounds below were run on CCRF-CEM leukemia (assay: NCI-60 one-dose screen, 48 h (100 = growth as untreated, 0 = no growth, -100 = all killed)). Settings: 10 µM unless noted.

SMILES	growth
COc1ccc(-n2cc(-c3ccc(Cl)c(Cl)c3)[nH]c2=O)cc1OC	3.68% (active)
CN1CCN(S(=O)(=O)O[C@@H]2C(=O)N(c3cc4c5ccccc5ccc4c4ccccc34)[C@H]2c2ccc(F)cn2)CC1	74.8%
O=C(O)CCNC1CCCCC1	102%
C#C[C@@]1(O)[C@@H](CO)O[C@@H](n2cc(I)c3c(N)ncnc32)[C@@H]1O	6.77% (active)
COC1=CC2C=C(C3N(c4ccccc4)NC(=O)[C@@H]4CCCN34)C(=O)NC2C=C1 (stereo partly specified)	113%
CCCCc1n(Cc2ccc3ccccc3n2)cc[n+]1Cc1ccc2ccccc2c1	6.45% (active)
CN1CCN(/C=C2\CC(C(=O)NCc3ccc(Cl)cc3Cl)NC2=O)CC1 (stereo unspecified)	88%
O=C1NC(SCc2ccc(F)cc2)=N/C1=C/c1cccc(OCc2ccc(Cl)cc2)c1	54.8%
NS(=O)(=O)c1ccc(-n2ncc(NC(=O)Nc3ccc(S(=O)(=O)Nc4nccs4)cc3)c2-c2ccccc2)cc1	97.7%
N#CC(C#N)=C1NC(c2ccccc2)=C(c2ccccc2)C(c2ccccc2Cl)=C1C#N	96.2%
CCOc1ccccc1C(=O)/C=C/c1cc2ccccc2[nH]c1=O	-0.719% (active)
Cc1ccc2nc3nc4ccc[nH]c4cc3c2c1	98.9%
C=C1C(=O)O[C@H]2[C@H]1CC/C(C=Nc1c(N)cc(C(F)(F)F)cc1Br)=C\CC[C@@]1(C)O[C@@H]21	2.83% (active)
NC(N)=NC(N)=Nc1cc2ccccc2c2ccccc12	38.6%
O=C(Nc1ccc(S(=O)(=O)NC2CCCCCC2)cc1)C(c1ccccc1)S(=O)(=O)c1ccc(F)cc1 (stereo unspecified)	4.59% (active)
O=c1[nH]c2ccccc2cc1-c1nc2ccncc2[nH]1	59.5%
Cc1cccc(C)c1NCc1nnc(-c2ccco2)o1	91.4%
Cc1ccc(-c2nc(C#N)c(S(=O)(=O)N(C)CCO)o2)cc1	2.67% (active)
Nc1c(C(=O)Nc2ccccc2Cl)sc2nc3c(cc12)CN(Cc1ccccc1)CC3	91.7%

SMILES	growth
C#Cc1ccccc1NC(=O)c1sc2nc3c(cc2c1N)CCCCCC3	60.7%
CCOCc1cc(C(C)(C)C)ccc1O	101%
C=C(C)[C@@H]1CC[C@]2(C(=O)OCCOCCOCC[P+](c3ccccc3)(c3ccccc3)c3ccccc3)CC[C@]3(C)[C@H](CC[C@@H]4[C@@]5(C)CC[C@H](OC(=O)C(Cl)Cl)C(C)(C)[C@@H]5CC[C@]43C)[C@@H]12	4.25% (active)
CNCc1cccc2c1OCCOCCOCCN(CCN1CCOCC1)S(=O)(=O)c1ccc(cc1)-c1cnc(N)c(n1)C(=O)N2	18%
Cc1c(Cl)cccc1NC(=O)c1sc2nc3c(cc2c1N)CN(Cc1ccccc1)CC3	14.5%
C=C(C)[C@@H]1CC[C@]2(C(=O)NCCCO)CC[C@]3(C)[C@H](CC[C@@H]4[C@@]5(C)CCCNC(C)(C)[C@@H]5CC[C@]43C)[C@@H]12	60.4%
COc1cc(/C=N/Nc2nc(-c3ccc(F)cc3)c(C#N)c(N3CCOCC3)n2)ccc1O	84.1%
C=C(C)[C@@H]1CC[C@]2(C(=O)N=C=S)CC[C@]3(C)[C@H](CC[C@@H]4[C@@]5(C)CCC(=O)C(C)(C)[C@@H]5CC[C@]43C)[C@@H]12	28.1%
CC1CCCN(CCCCCOc2ccc3oc4ccc(Cl)cc4c(=O)c3c2)C1 (stereo unspecified)	72.8%
O=C(Nc1cccc(-c2cccc(F)c2)c1)C1CCN(Cc2cccc3cccnc23)CC1	57.2%
CC(=O)Nc1ccc2c(c1)Cc1cc(F)ccc1-2	99.1%
COc1ccc2[nH]c(=O)c(/C=C/C(=O)/C=C/c3ccc(O)c(OC)c3)cc2c1	3.63% (active)
CC1=C/C(=N\N=C2/C=C(C)CC(C)(C)C2)CC(C)(C)C1	97.9%
NC(=O)c1ccc(C2C3=C(CCCC3=O)OC3=C2C(=O)c2ccccc2C3=O)cc1 (stereo unspecified)	15%
N#CC1(C#N)C2=C(CCCC2)NC(c2c(F)cccc2Cl)C1(C#N)C#N (stereo unspecified)	36.1%
CCCCn1c(=O)c(/C=C/C(=O)/C=C/c2ccc(OC)cc2)cc2cc(Cl)ccc21	29.2%
CCOC(=O)c1ccc(Nc2ncnc3ccc(NC(=O)c4ccccc4)cc23)cc1	91.2%
NS(=O)(=O)c1ccc(-n2nc(-c3ccccc3)ccc2=O)cc1	95.6%
CC(=O)Nc1nc2c(c(N)c1C#N)C(c1cccc(Cl)c1)C1=C(CCCC1=O)N2c1sc2c(c1C#N)CCCC2 (stereo unspecified)	50.4%

The compounds below were run on MOLT-4 leukemia in the same assay as above. Settings: 10 µM unless noted.

SMILES	growth
COc1ccc(-n2cc(-c3ccc(Cl)c(Cl)c3)[nH]c2=O)cc1OC	144%
CN1CCN(S(=O)(=O)O[C@@H]2C(=O)N(c3cc4c5ccccc5ccc4c4ccccc34)[C@H]2c2ccc(F)cn2)CC1	66.6%
O=C(O)CCNC1CCCCC1	103%
C#C[C@@]1(O)[C@@H](CO)O[C@@H](n2cc(I)c3c(N)ncnc32)[C@@H]1O	-18.8% (active)
COC1=CC2C=C(C3N(c4ccccc4)NC(=O)[C@@H]4CCCN34)C(=O)NC2C=C1 (stereo partly specified)	124%
CCCCc1n(Cc2ccc3ccccc3n2)cc[n+]1Cc1ccc2ccccc2c1	4.42% (active)
CN1CCN(/C=C2\CC(C(=O)NCc3ccc(Cl)cc3Cl)NC2=O)CC1 (stereo unspecified)	95.2%
O=C1NC(SCc2ccc(F)cc2)=N/C1=C/c1cccc(OCc2ccc(Cl)cc2)c1	51.2%
NS(=O)(=O)c1ccc(-n2ncc(NC(=O)Nc3ccc(S(=O)(=O)Nc4nccs4)cc3)c2-c2ccccc2)cc1	100%
N#CC(C#N)=C1NC(c2ccccc2)=C(c2ccccc2)C(c2ccccc2Cl)=C1C#N	81.5%
CCOc1ccccc1C(=O)/C=C/c1cc2ccccc2[nH]c1=O	5.16% (active)
Cc1ccc2nc3nc4ccc[nH]c4cc3c2c1	119%
C=C1C(=O)O[C@H]2[C@H]1CC/C(C=Nc1c(N)cc(C(F)(F)F)cc1Br)=C\CC[C@@]1(C)O[C@@H]21	-2.99% (active)
NC(N)=NC(N)=Nc1cc2ccccc2c2ccccc12	9.61% (active)
O=C(Nc1ccc(S(=O)(=O)NC2CCCCCC2)cc1)C(c1ccccc1)S(=O)(=O)c1ccc(F)cc1 (stereo unspecified)	6.98% (active)
O=c1[nH]c2ccccc2cc1-c1nc2ccncc2[nH]1	45.8%
Cc1cccc(C)c1NCc1nnc(-c2ccco2)o1	88.8%
Cc1ccc(-c2nc(C#N)c(S(=O)(=O)N(C)CCO)o2)cc1	7.32% (active)
Nc1c(C(=O)Nc2ccccc2Cl)sc2nc3c(cc12)CN(Cc1ccccc1)CC3	89.6%

SMILES	growth
C#Cc1ccccc1NC(=O)c1sc2nc3c(cc2c1N)CCCCCC3	67.1%
CCOCc1cc(C(C)(C)C)ccc1O	99.4%
C=C(C)[C@@H]1CC[C@]2(C(=O)OCCOCCOCC[P+](c3ccccc3)(c3ccccc3)c3ccccc3)CC[C@]3(C)[C@H](CC[C@@H]4[C@@]5(C)CC[C@H](OC(=O)C(Cl)Cl)C(C)(C)[C@@H]5CC[C@]43C)[C@@H]12	-8.02% (active)
CNCc1cccc2c1OCCOCCOCCN(CCN1CCOCC1)S(=O)(=O)c1ccc(cc1)-c1cnc(N)c(n1)C(=O)N2	-1.99% (active)
Cc1c(Cl)cccc1NC(=O)c1sc2nc3c(cc2c1N)CN(Cc1ccccc1)CC3	22.9%
C=C(C)[C@@H]1CC[C@]2(C(=O)NCCCO)CC[C@]3(C)[C@H](CC[C@@H]4[C@@]5(C)CCCNC(C)(C)[C@@H]5CC[C@]43C)[C@@H]12	30.5%
COc1cc(/C=N/Nc2nc(-c3ccc(F)cc3)c(C#N)c(N3CCOCC3)n2)ccc1O	73.4%
C=C(C)[C@@H]1CC[C@]2(C(=O)N=C=S)CC[C@]3(C)[C@H](CC[C@@H]4[C@@]5(C)CCC(=O)C(C)(C)[C@@H]5CC[C@]43C)[C@@H]12	25.6%
CC1CCCN(CCCCCOc2ccc3oc4ccc(Cl)cc4c(=O)c3c2)C1 (stereo unspecified)	48.5%
O=C(Nc1cccc(-c2cccc(F)c2)c1)C1CCN(Cc2cccc3cccnc23)CC1	17.6%
CC(=O)Nc1ccc2c(c1)Cc1cc(F)ccc1-2	89.4%
COc1ccc2[nH]c(=O)c(/C=C/C(=O)/C=C/c3ccc(O)c(OC)c3)cc2c1	21%
CC1=C/C(=N\N=C2/C=C(C)CC(C)(C)C2)CC(C)(C)C1	96.3%
NC(=O)c1ccc(C2C3=C(CCCC3=O)OC3=C2C(=O)c2ccccc2C3=O)cc1 (stereo unspecified)	-17.4% (active)
N#CC1(C#N)C2=C(CCCC2)NC(c2c(F)cccc2Cl)C1(C#N)C#N (stereo unspecified)	43.5%
CCCCn1c(=O)c(/C=C/C(=O)/C=C/c2ccc(OC)cc2)cc2cc(Cl)ccc21	44.4%
CCOC(=O)c1ccc(Nc2ncnc3ccc(NC(=O)c4ccccc4)cc23)cc1	63.8%
NS(=O)(=O)c1ccc(-n2nc(-c3ccccc3)ccc2=O)cc1	96.4%
CC(=O)Nc1nc2c(c(N)c1C#N)C(c1cccc(Cl)c1)C1=C(CCCC1=O)N2c1sc2c(c1C#N)CCCC2 (stereo unspecified)	12.6%
